Laboratory results as given in PubChem BioAssay AID1159580 (chemical genetic matrix, 2015).
Among all 5,500 compounds or so, about 2,000 (36%) were called active. Inconclusive results (about 18%) are left out. Cut-off read from the data, not from the text of the source: active = normalized growth mostly below about 0.91 (no sharp cut-off); inconclusive = no clear call, values can overlap the other calls; inactive = mostly above about 0.92. The list shows a part of the results.

Assay: chemical genetic growth profiling, strain panel (AID 1159580);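 note: tested at 20 µM; growth read once vehicle control cultures reached saturation at 30 °C; 1 = growth at the plate median or of vehicle wells; lower values mean less growth of the strain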
Settings: growth OD

Measured: normalized growth

CC1(C)C[C@@H]2C(=O)CC[C@H]3O[C@]3(C)CC[C@H]21
inactive: S. cerevisiae deletion strains, locus YJR075W, strain HOC1, stronger effect = lower value 1.01 | S. cerevisiae deletion strains, locus YKL009W, strain mrt4, stronger effect = lower value 0.985 | S. cerevisiae deletion strains, locus YKL068W, stronger effect = lower value 0.997 | S. cerevisiae deletion strains, locus YKL085W, strain MDH1 (second series), stronger effect = lower value 0.996 | S. cerevisiae deletion strains, locus YKL085W, strain MDH1, stronger effect = lower value 0.996 | S. cerevisiae deletion strains, locus YKL160W, strain elf1, stronger effect = lower value 1.01 | S. cerevisiae deletion strains, locus YKL190W, strain CNB1, stronger effect = lower value 1.01 | S. cerevisiae deletion strains, locus YKR001C, strain vps1, stronger effect = lower value 0.994 | S. cerevisiae deletion strains, locus YKR026C, strain gcn3, stronger effect = lower value 1.02 | S. cerevisiae deletion strains, locus YKR091W, strain srl3, stronger effect = lower value 1.01 | S. cerevisiae deletion strains, locus YLL001W, strain dnm1, stronger effect = lower value 0.985 | S. cerevisiae deletion strains, locus YLL026W, stronger effect = lower value 1.01 | S. cerevisiae deletion strains, locus YLL041C, strain sdh2, stronger effect = lower value 1.01 | S. cerevisiae deletion strains, locus YLR027C, strain aat2, stronger effect = lower value 1.03 | S. cerevisiae deletion strains, locus YLR039C, strain RIC1, stronger effect = lower value 1.07 | S. cerevisiae deletion strains, locus YLR058C, strain SHM2, stronger effect = lower value 1.01 | S. cerevisiae deletion strains, locus YLR102C, strain apc9, stronger effect = lower value 0.991 | S. cerevisiae deletion strains, locus YLR113W, strain HOG1, stronger effect = lower value 0.951 | S. cerevisiae deletion strains, locus YLR221C, strain rsa3, stronger effect = lower value 1.04 | S. cerevisiae deletion strains, locus YLR258W, strain gsy2, stronger effect = lower value 0.995 | S. cerevisiae deletion strains, locus YLR262C, strain YPT6 (second series), stronger effect = lower value 1.05 | S. cerevisiae deletion strains, locus YLR262C, strain YPT6, stronger effect = lower value 1.06 | S. cerevisiae deletion strains, locus YLR268W, strain sec22, stronger effect = lower value 0.992 | S. cerevisiae deletion strains, locus YLR320W, strain mms22, stronger effect = lower value 1.04 | S. cerevisiae deletion strains, locus YLR330W, strain CHS5, stronger effect = lower value 1.01 | S. cerevisiae deletion strains, locus YLR342W, strain FKS1 (second series), stronger effect = lower value 0.987 | S. cerevisiae deletion strains, locus YLR342W, strain FKS1, stronger effect = lower value 1.01 | S. cerevisiae deletion strains, locus YLR357W, strain rsc2, stronger effect = lower value 1 | S. cerevisiae deletion strains, locus YLR370C, strain arc18, stronger effect = lower value 1.01 | S. cerevisiae deletion strains, locus YLR371W, strain rom2, stronger effect = lower value 0.998 | S. cerevisiae deletion strains, locus YLR384C, strain iki3, stronger effect = lower value 1.03 | S. cerevisiae deletion strains, locus YLR418C, strain cdc73, stronger effect = lower value 1.01 | S. cerevisiae deletion strains, locus YML016C, strain PPZ1, stronger effect = lower value 1 | S. cerevisiae deletion strains, locus YML032C, strain rad52, stronger effect = lower value 0.983 | S. cerevisiae deletion strains, locus YML120C, strain ndi1, stronger effect = lower value 0.999 | S. cerevisiae deletion strains, locus YML124C, strain tub3, stronger effect = lower value 0.995 | S. cerevisiae deletion strains, locus YMR058W, strain fet3, stronger effect = lower value 1.03 | S. cerevisiae deletion strains, locus YMR078C, strain ctf18, stronger effect = lower value 0.989 | S. cerevisiae deletion strains, locus YMR125W, strain sto1, stronger effect = lower value 1.01 | S. cerevisiae deletion strains, locus YMR129W, stronger effect = lower value 1.01 | S. cerevisiae deletion strains, locus YMR205C, strain PFK2, stronger effect = lower value 1 | S. cerevisiae deletion strains, locus YMR223W, strain ubp8, stronger effect = lower value 0.991 | S. cerevisiae deletion strains, locus YMR231W, strain pep5, stronger effect = lower value 1.02 | S. cerevisiae deletion strains, locus YMR263W, strain SAP30, stronger effect = lower value 1.02 | S. cerevisiae deletion strains, locus YMR307W, strain GAS1, stronger effect = lower value 1.01 | S. cerevisiae deletion strains, locus YNL067W, strain RPL9B, stronger effect = lower value 1.01 | S. cerevisiae deletion strains, locus YNL071W, strain lat1, stronger effect = lower value 1.01 | S. cerevisiae deletion strains, locus YNL128W, strain TEP1, stronger effect = lower value 1.02 | S. cerevisiae deletion strains, locus YNL153C, strain GIM3, stronger effect = lower value 1.02 | S. cerevisiae deletion strains, locus YNL183C, strain NPR1, stronger effect = lower value 0.905 | S. cerevisiae deletion strains, locus YNL209W, strain ssb2, stronger effect = lower value 1.01 | S. cerevisiae deletion strains, locus YNL233W, strain BNI4, stronger effect = lower value 1.02 | S. cerevisiae deletion strains, locus YNL248C, strain rpa49, stronger effect = lower value 1.04 | S. cerevisiae deletion strains, locus YNL250W, strain rad50, stronger effect = lower value 0.998 | S. cerevisiae deletion strains, locus YNL271C, strain bni1, stronger effect = lower value 0.997 | S. cerevisiae deletion strains, locus YNL298W, strain CLA4, stronger effect = lower value 0.996 | S. cerevisiae deletion strains, locus YNL307C, strain MCK1, stronger effect = lower value 0.99 | S. cerevisiae deletion strains, locus YNL322C, strain KRE1 (second series), stronger effect = lower value 1 | S. cerevisiae deletion strains, locus YNL322C, strain KRE1, stronger effect = lower value 1.01 | S. cerevisiae deletion strains, locus YNR049C, strain mso1, stronger effect = lower value 1.02 | S. cerevisiae deletion strains, locus YNR052C, strain pop2, stronger effect = lower value 0.999 | S. cerevisiae deletion strains, locus YOL006C, strain TOP1, stronger effect = lower value 1.07 | S. cerevisiae deletion strains, locus YOL012C, strain htz1 1.57 | S. cerevisiae deletion strains, locus YOL147C, strain pex11, stronger effect = lower value 0.997 | S. cerevisiae deletion strains, locus YOR001W, strain rrp6, stronger effect = lower value 1.02 | S. cerevisiae deletion strains, locus YOR061W, strain CKA2, stronger effect = lower value 1.01 | S. cerevisiae deletion strains, locus YOR069W, strain VPS5, stronger effect = lower value 1 | S. cerevisiae deletion strains, locus YOR070C, strain gyp1, stronger effect = lower value 1.02 | S. cerevisiae deletion strains, locus YOR080W, strain dia2, stronger effect = lower value 1.03 | S. cerevisiae deletion strains, locus YOR083W, strain WHI5, stronger effect = lower value 1.01 | S. cerevisiae deletion strains, locus YOR106W, strain vam3, stronger effect = lower value 0.995 | S. cerevisiae deletion strains, locus YOR136W, strain idh2, stronger effect = lower value 0.996 | S. cerevisiae deletion strains, locus YOR144C, strain elg1, stronger effect = lower value 0.995 | S. cerevisiae deletion strains, locus YOR184W, strain ser1, stronger effect = lower value 0.962 | S. cerevisiae deletion strains, locus YOR231W, strain MKK1, stronger effect = lower value 0.947 | S. cerevisiae deletion strains, locus YOR265W, strain rbl2, stronger effect = lower value 1.03 | S. cerevisiae deletion strains, locus YOR270C, strain vph1, stronger effect = lower value 1.07 | S. cerevisiae deletion strains, locus YOR290C, strain snf2, stronger effect = lower value 0.995 | S. cerevisiae deletion strains, locus YOR316C, strain cot1, stronger effect = lower value 0.992 | S. cerevisiae deletion strains, locus YPL051W, strain arl3, stronger effect = lower value 1 | S. cerevisiae deletion strains, locus YPL055C, strain LGE1, stronger effect = lower value 1.04 | S. cerevisiae deletion strains, locus YPL078C, strain atp4, stronger effect = lower value 0.992 | S. cerevisiae deletion strains, locus YPL106C, strain sse1, stronger effect = lower value 0.984 | S. cerevisiae deletion strains, locus YPL240C, strain hsp82, stronger effect = lower value 1.02 | S. cerevisiae deletion strains, locus YPL241C, strain CIN2, stronger effect = lower value 1.01 | S. cerevisiae deletion strains, locus YPL256C, strain CLN2, stronger effect = lower value 0.983 | S. cerevisiae deletion strains, locus YPR119W, strain clb2, stronger effect = lower value 0.992 | S. cerevisiae deletion strains, locus YPR141C, strain kar3, stronger effect = lower value 0.991 | S. cerevisiae deletion strains, locus YPR163C, strain tif3, stronger effect = lower value 0.998 | S. cerevisiae deletion strains, locus YPR167C, strain met16, stronger effect = lower value 0.995 | S. cerevisiae deletion strains, strain wtn01, stronger effect = lower value 0.989 | S. cerevisiae strains, strain wild type, stronger effect = lower value 1.01
